Experimental data published in PubChem BioAssay (Tox21).
“And” between values parts separate entries of the source, which are not always exact repeats. Equal entries are not always repeated. Inconclusive results are not listed. Entries that show only a call come without a potency. More than one record can exist for a structure, and the calls need not agree. The source made the active and inactive calls. Unless noted, the call rests on the fitted dose curve; in most records, active means well fitted curve in the direction sought with a large enough effect in the repeat runs; inconclusive means weak or mixed curves; inactive means no such curve, though single readings can be large; an effect the other way counts as inactive or inconclusive.

Key:
[1] = qHTS assay to identify aromatase inhibitors - cell viability counter screen (AID 743084);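 further: cells stimulated with testosterone during compound exposure; nearly all actives have a fitted effect of over 55% in size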; further: potency means the concentration at half of the fitted maximal effect
[2] = biological target: Aryl hydrocarbon receptor (Homo sapiens) (UniProt P35869); test: qHTS assay to identify small molecule that activate the aryl hydrocarbon receptor (AhR) signaling pathway (AID 743085); further: nearly all actives have a fitted effect of over 15% in size; further: potency means the concentration at half of the fitted maximal effect;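 on activation: HG2L7.5c1 human HepG2 liver cells with stably integrated DRE-driven firefly reporter; series mostly up to about 70 µM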
Aryl hydrocarbon receptor (Homo sapiens), sequence (P35869 whole entry, looked up): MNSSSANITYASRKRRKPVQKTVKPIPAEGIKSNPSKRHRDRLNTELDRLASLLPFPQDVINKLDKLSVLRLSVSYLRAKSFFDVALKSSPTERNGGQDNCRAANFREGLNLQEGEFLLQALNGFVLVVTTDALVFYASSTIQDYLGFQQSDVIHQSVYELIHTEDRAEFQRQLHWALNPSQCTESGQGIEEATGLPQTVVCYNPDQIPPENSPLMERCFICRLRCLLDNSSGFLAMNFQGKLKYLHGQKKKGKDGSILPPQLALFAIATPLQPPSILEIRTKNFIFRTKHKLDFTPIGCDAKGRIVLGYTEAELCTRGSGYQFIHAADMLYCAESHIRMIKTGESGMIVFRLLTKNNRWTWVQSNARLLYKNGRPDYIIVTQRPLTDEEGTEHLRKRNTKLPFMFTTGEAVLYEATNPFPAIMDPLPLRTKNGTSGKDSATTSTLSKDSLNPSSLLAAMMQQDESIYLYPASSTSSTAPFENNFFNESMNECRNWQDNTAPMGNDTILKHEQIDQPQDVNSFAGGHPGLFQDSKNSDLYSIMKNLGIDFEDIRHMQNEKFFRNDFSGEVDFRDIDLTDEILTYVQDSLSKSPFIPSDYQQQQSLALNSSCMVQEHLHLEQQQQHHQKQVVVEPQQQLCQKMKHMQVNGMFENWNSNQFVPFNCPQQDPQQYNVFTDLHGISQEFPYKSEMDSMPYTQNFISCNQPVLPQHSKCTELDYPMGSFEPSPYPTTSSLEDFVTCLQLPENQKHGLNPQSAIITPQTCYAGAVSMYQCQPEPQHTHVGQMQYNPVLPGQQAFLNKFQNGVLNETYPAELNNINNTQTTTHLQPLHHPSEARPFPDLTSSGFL
In short: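 Compounds were tested in HepG2 hepatocellular carcinoma cells harbouring a stably integrated luciferase gene under control of 20 DREs. Increased reporter signal after 24 h treatment at 37C was taken as AhR activation.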

[3] = qHTS assay to identify small molecule that activate the aryl hydrocarbon receptor (AhR) signaling pathway - cell viability counter screen (AID 743086); further: nearly all actives have a fitted effect of over 45% in size; further: potency means the concentration at half of the fitted maximal effect
In short: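 HepG2-AhR-luc (HG2L7.5c1) cells, 4000/well, were preincubated 5 h at 37C, exposed to compound in qHTS format for 24 hr at 37C, then given CellTiter-Fluor for 30 min; viability was read as fluorescence in the reporter wells.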

[4] = qHTS assay to identify small molecule antagonists of the peroxisome proliferator-activated receptor gamma (PPARg) signaling pathway - cell viability counter screen (AID 743194); settings: Potency: co-treated with 50 nM rosiglitazone unless noted; further: nearly all actives have a fitted effect of over 55% in size; further: potency means the concentration at half of the fitted maximal effect
In short: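 PPARg-UAS-bla HEK293H cells were plated, rested 5 h at 37 C, then treated with compounds plus rosiglitazone (50 nM final) for 17 h at 37 C; viability was then read by CellTiter-Glo luminescence after 30 min at room temperature.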

[5] = qHTS assay for small molecule agonists of the antioxidant response element (ARE) signaling pathway (AID 743202; active means well fitted activation curve with a large enough effect in the signal ratio in the repeat runs, not every such curve was filed as active; the % refers to the signal ratio; further: potency means the concentration at half of the fitted maximal effect)
In short: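 Read-out: LiveBLAzer B/G FRET substrate fluorescence after 2 h at room temperature, following 16 h compound treatment at 37 C of HepG2 cells carrying an ARE-driven beta-lactamase reporter.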

[6] = qHTS assay for small molecule agonists of the antioxidant response element (ARE) signaling pathway - cell viability counter screen (AID 743203; calls by dose curve; further: nearly all actives have a fitted effect of over 55% in size; further: potency means the concentration at half of the fitted maximal effect)
In short: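 Compounds in DMSO were pinned onto ARE-bla HepG2 cells plated 5 hrs earlier at 2,000 cells/well. Sixteen hours later at 37C/5% CO2, CellTiter-Glo was added and luminescence measured after 30 min at room temperature.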

[7] = qHTS assay for small molecule activators of the heat shock response signaling pathway - cell viability counter screen (AID 743209); further: nearly all actives have a fitted effect of over 50% in size; further: potency means the concentration at half of the fitted maximal effect
In short: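 Counter screen for cytotoxicity in HeLa HSE-bla reporter cells. Treatment was 5 h at 37 C; viability was detected by luminescent ATP assay (CellTiter-Glo) in the same wells as the beta-lactamase read.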

[8] = qHTS assay for small molecule activators of the heat shock response signaling pathway (AID 743210; active means well fitted activation curve with a large enough effect in the signal ratio in the repeat runs, with a control signal flat, not every such curve was filed as active; the % refers to the signal ratio; further: series mostly up to about 63 µM)
In short: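 HSE-bla HeLa cells (beta-lactamase reporter under heat shock response elements) were exposed to compounds for 5 h at 37 C, then loaded with LiveBLAzer B/G FRET substrate for 2.5 h at room temperature before fluorescence reading.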

[9] = biological target: Peroxisome proliferator-activated receptor gamma (Homo sapiens) (UniProt P37231); test: qHTS assay to identify small molecule agonists of the peroxisome proliferator-activated receptor gamma (PPARg) signaling pathway (AID 743094; active means well fitted activation curve with a large enough effect in the signal ratio in the repeat runs, not every such curve was filed as active; the % refers to the signal ratio)
Peroxisome proliferator-activated receptor gamma (Homo sapiens), sequence (P37231 whole entry, looked up): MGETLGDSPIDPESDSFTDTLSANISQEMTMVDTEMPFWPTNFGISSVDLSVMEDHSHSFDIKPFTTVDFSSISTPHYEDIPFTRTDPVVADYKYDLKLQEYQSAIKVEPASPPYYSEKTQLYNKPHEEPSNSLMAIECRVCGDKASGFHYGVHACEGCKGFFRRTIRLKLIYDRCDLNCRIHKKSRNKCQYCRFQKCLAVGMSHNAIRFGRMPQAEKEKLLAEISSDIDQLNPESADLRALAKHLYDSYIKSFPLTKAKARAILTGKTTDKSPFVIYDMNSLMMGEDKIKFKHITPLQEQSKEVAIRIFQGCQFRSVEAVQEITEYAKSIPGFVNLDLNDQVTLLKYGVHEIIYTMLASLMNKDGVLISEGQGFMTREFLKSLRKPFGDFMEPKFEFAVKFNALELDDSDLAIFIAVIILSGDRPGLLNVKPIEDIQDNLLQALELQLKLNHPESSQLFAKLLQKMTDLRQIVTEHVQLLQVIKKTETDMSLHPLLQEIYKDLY
In short: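 Following 5 h plating at 37C, PPARg-bla HEK293H cells receive compound or DMSO for 17 h; fluorescence intensity is recorded after LiveBLAzer B/G loading for 1 h at room temperature.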

[10] = biological target: Peroxisome proliferator-activated receptor gamma (Homo sapiens) (UniProt P37231); test: qHTS assay to identify small molecule antagonists of the peroxisome proliferator-activated receptor gamma (PPARg) signaling pathway (AID 743191; calls by dose curve; further: nearly all actives have a fitted effect of over 30% in size; further: potency means the concentration at half of the fitted maximal effect)
In short: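 GeneBLAzer PPARg UAS-bla HEK293H cells carrying a UAS-driven beta-lactamase reporter were plated at 3000 cells/well, preincubated 5 h at 37C, then given compound for 17 h at 37C; LiveBLAzer B/G FRET substrate was read after 1 h at room temperature.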

SMILES	Potency [1]	Potency [2]	Potency [3]	Potency [4]	Potency [5]	Potency [6]	Potency [7]	Potency [8]	Potency [9]	Potency [10]
[Cl-].[Cl-].[Cl-].[Fe+3]	inactive	inactive	inactive	inactive	inactive	inactive	inactive	inactive	–	–
CC(C)Nc1ccc(Nc2ccccc2)cc1	30.5 µM (active) and 54.5 µM (active)	inactive and 2.17 µM (active)	–	–	27.3 µM (active)	inactive	inactive	–	–	–
CC(C)(c1ccccc1)c1ccc(O)c(C(C)(C)c2ccccc2)c1	48.1 µM (active)	inactive	inactive	15.3 µM (active) and 19.5 µM (active)	–	54 µM (active) and 21.7 µM (active)	48.5 µM (active) and 24.5 µM (active)	–	–	–
CS(=O)(=O)NC(=O)c1cc(Oc2ccc(C(F)(F)F)cc2Cl)ccc1[N+](=O)[O-]	inactive	inactive	inactive	inactive	–	inactive	inactive	inactive	inactive	–
C=C(C)C#N	inactive	inactive	inactive	inactive	inactive	inactive	inactive	inactive	–	–
CCC[CH2][Sn]([Cl])([CH2]CCC)[CH2]CCC	1.54 µM (active) and 3.06 µM (active)	inactive	2.17 µM (active) and 3.44 µM (active)	1.38 µM (active) and 1.1 µM (active)	–	771 nM (active) and 1.09 µM (active)	1.74 µM (active) and 2.75 µM (active)	–	–	–
CC(C)(O)C(=O)Nc1ccc([N+](=O)[O-])c(C(F)(F)F)c1	inactive	inactive	inactive	inactive	27.9 µM (active) and 22.4 µM (active)	inactive	inactive	inactive	–	–
Oc1ccc(Cl)cc1Cc1ccccc1	inactive and 30.6 µM (active) and 49.2 µM (active)	inactive	inactive	–	–	68.6 µM (active) and 55.1 µM (active)	54.9 µM (active) and 45.4 µM (active) and inactive	–	inactive	–
COc1ccc(CO)cc1	inactive	inactive	inactive	inactive	inactive	inactive	inactive	inactive	–	–
c1ccc2c(c1)Nc1ccccc1S2	inactive	–	inactive	inactive	inactive	inactive	inactive	inactive	inactive	inactive
ClC(Cl)(Cl)c1ccccc1	inactive	inactive	inactive	inactive	inactive	inactive	inactive	inactive	–	–
O=[N+]([O-])c1ccc(Cl)c([N+](=O)[O-])c1	6.21 µM (active) and 6.86 µM (active)	inactive	24.7 µM (active) and 27.3 µM (active)	11.1 µM (active) and 9.77 µM (active)	–	12.4 µM (active) and 6.86 µM (active)	9.92 µM (active) and 4.9 µM (active)	–	–	8.85 µM (active) and 8.71 µM (active)
OC(c1ccc(Cl)cc1)(c1cncnc1)c1ccccc1Cl (stereo not drawn)	inactive	inactive	inactive	inactive	–	inactive	inactive	inactive	–	54.9 µM (active)
C=CC(=O)OCC(CC)(COC(=O)C=C)COC(=O)C=C	6.28 µM (active) and 6.86 µM (active)	inactive	31.5 µM (active) and 27.3 µM (active)	28.3 µM (active) and 9.77 µM (active)	–	inactive and 61.1 µM (active)	3.56 µM (active) and 1.55 µM (active)	–	–	–
CN(C)c1ccccc1	–	–	inactive	inactive	inactive	inactive	inactive	inactive	–	–
CC(C)(c1ccc(OCC2CO2)cc1)c1ccc(OCC2CO2)cc1 (stereo not drawn)	inactive	inactive	inactive	55.7 µM (active)	61.1 µM (active)	inactive	inactive	–	–	–
O=C(O)c1nn(Cc2ccc(Cl)cc2Cl)c2ccccc12	inactive	inactive	inactive	inactive	54.1 µM (active)	inactive	inactive	inactive	–	–
Cl	inactive	inactive	inactive	inactive	inactive	inactive	inactive	inactive	–	–

SMILES	Potency [1]	Potency [2]	Potency [3]	Potency [4]	Potency [5]	Potency [6]	Potency [7]	Potency [8]	Potency [9]	Potency [10]
CCCCCCCC[N+](C)(CCCCCCCC)CCCCCCCC	17.2 µM (active) and 4.86 µM (active) and 27.3 µM (active)	inactive	inactive and 24.3 µM (active)	7.75 µM (active) and 3.47 µM (active) and 5.49 µM (active)	–	12.2 µM (active) and 19.4 µM (active) and 8.63 µM (active)	13.8 µM (active) and 4.37 µM (active)	–	–	–
Clc1cccc(C(Cl)(Cl)Cl)n1	inactive	–	inactive	inactive	inactive	inactive	inactive	inactive	inactive	inactive
O=[N+]([O-])c1ccc(Nc2ccccc2)cc1	30.9 µM (active) and 27.3 µM (active)	inactive	24.5 µM (active) and 24.3 µM (active)	–	–	34.4 µM (active)	inactive and 27.5 µM (active)	inactive	–	–
C[C@]12CCC(=O)C=C1CC[C@@H]1[C@@H]2CC[C@@]2(C)[C@H]1CC[C@]2(C)O	inactive	inactive	inactive	inactive	–	inactive	inactive	inactive	inactive	–
O=[N+]([O-])/N=C1\NCCN1Cc1ccc(Cl)nc1	inactive	–	inactive	inactive	inactive	inactive	inactive	inactive	inactive	inactive
CC(C)=CC1C(C(=O)OCc2cccc(Oc3ccccc3)c2)C1(C)C (stereo not drawn)	inactive	inactive	inactive	inactive	inactive	inactive	inactive	inactive	–	–
Cc1cccc(N=Nc2ccc(N(C)C)cc2)c1	–	13.9 µM (active) and 9.69 µM (active)	–	inactive	–	inactive	inactive	–	inactive	–
O=C1C(Cl)=C(Cl)C(=O)c2ccccc21	4.34 µM (active) and 27.3 µM (active)	17.3 µM (active) and 10.9 µM (active)	–	39 µM (active) and 11 µM (active)	–	68.8 µM (active) and 21.7 µM (active)	27.6 µM (active) and 12.3 µM (active)	–	–	–
ClCC(Cl)CCl	–	–	inactive	inactive	inactive	inactive	inactive	inactive	–	–
CCOP(=O)(O)OCC (tested in a mixture with another compound)	inactive and 24.1 µM (active)	–	inactive and 30.4 µM (active)	–	inactive	inactive and 17.1 µM (active)	inactive	–	–	–
CCN(CC)C(=O)C(C)Oc1cccc2ccccc12 (stereo not drawn)	inactive	54.9 µM (active) and 30.6 µM (active)	–	inactive	inactive	inactive	inactive	inactive	inactive	inactive
N#Cc1c(Cl)c(Cl)c(Cl)c(C#N)c1Cl	1.69 µM (active) and 1.93 µM (active)	inactive	inactive and 21.7 µM (active)	2.41 µM (active) and 1.55 µM (active)	–	10.7 µM (active) and 3.86 µM (active)	854 nM (active) and 616 nM (active)	–	–	–
CCC(=O)Nc1ccc(Cl)c(Cl)c1	inactive	54.5 µM (active)	inactive	inactive	–	inactive	inactive	inactive	inactive	–
N#CC(c1ccccc1)c1ccccc1	inactive	–	inactive	inactive	inactive	inactive	inactive	inactive	inactive	inactive
CSc1nc(NC(C)C)nc(NC(C)C)n1	inactive	inactive	inactive	inactive	–	inactive	inactive	inactive	inactive	–
CC(C)(O)C#N	inactive	inactive	inactive	inactive	inactive	inactive	inactive	inactive	inactive	–
CC(O)CN(CC(C)O)CC(C)O (stereo not drawn)	inactive	–	inactive	inactive	inactive	inactive	inactive	inactive	–	–
